# Reference: PubChem BioAssay (NCATS)
# Inconclusive results are not listed. The source made the active and inactive calls. Unless noted, calls follow the shape of the dose curve; as a rule, active = well fitted curve in the direction sought with a large enough effect; inconclusive = small, poorly fitted or top-dose-only effect, or another doubt; inactive = no such curve, though single readings can be large; an effect the other way counts as inactive or inconclusive.
# Key:
# [1] = biological target: Lysosomal acid glucosylceramidase (Homo sapiens) (UniProt P04062); test: Glucocerebrosidase-p2 (AID 348; in the data active = potency below about 10 µM; also: potency is read from the fitted curve at half-maximal effect); conditions: purified GBA, blue fluorogenic substrate, 40 min
# Sequence of Lysosomal acid glucosylceramidase (Homo sapiens) (P04062 whole entry, looked up): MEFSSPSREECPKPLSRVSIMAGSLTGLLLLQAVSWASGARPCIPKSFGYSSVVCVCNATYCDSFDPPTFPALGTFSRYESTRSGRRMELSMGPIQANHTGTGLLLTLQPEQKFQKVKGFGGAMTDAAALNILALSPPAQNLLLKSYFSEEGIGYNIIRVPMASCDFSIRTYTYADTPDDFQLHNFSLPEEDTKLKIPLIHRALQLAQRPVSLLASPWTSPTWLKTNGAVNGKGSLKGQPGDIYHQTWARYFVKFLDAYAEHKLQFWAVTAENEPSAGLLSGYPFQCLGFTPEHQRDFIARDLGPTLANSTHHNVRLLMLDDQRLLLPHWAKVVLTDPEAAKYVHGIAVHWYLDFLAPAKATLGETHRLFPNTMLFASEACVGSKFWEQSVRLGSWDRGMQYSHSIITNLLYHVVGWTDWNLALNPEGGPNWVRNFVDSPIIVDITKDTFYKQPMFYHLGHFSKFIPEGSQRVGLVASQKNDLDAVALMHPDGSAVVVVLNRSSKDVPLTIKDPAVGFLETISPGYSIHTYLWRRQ
# Summary of the method: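 Normal human glucocerebrosidase (0.2 nM) with blue fluorogenic substrate (80 uM final) in citrate/phosphate pH 5.9 with 10mM sodium taurocholate, 0.01% tween-20; 40 min RT, NaOH/glycine stop; fluorescence Ex 365/Em 440; AC50 from a titration from 0.6 nM upwards.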
# [2] = biological target: Cytochrome P450 1A2 (Homo sapiens) (UniProt P05177); test: p450-cyp1a2 (AID 410; calls by dose curve; also: potency is read from the fitted curve at half-maximal effect)
# Sequence of Cytochrome P450 1A2 (Homo sapiens) (P05177 whole entry, looked up): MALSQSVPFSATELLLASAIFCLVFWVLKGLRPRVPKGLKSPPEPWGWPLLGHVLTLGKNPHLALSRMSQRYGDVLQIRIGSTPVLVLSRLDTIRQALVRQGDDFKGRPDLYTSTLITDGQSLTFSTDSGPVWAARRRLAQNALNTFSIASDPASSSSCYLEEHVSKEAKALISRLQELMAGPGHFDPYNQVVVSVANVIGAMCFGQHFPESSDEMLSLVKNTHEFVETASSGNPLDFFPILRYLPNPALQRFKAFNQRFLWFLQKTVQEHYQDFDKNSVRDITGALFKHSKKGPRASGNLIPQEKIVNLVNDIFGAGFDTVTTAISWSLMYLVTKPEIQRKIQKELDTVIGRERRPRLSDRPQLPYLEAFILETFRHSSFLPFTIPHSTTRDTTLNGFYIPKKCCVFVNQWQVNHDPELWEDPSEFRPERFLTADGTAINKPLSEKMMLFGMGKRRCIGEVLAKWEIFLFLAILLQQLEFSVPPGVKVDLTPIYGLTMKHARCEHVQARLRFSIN
# Summary of the method: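 O-Demethylation of luciferin 6' methyl ether by human CYP1A2 is monitored as luciferase luminescence. Substrate sits at Km (100uM); enzyme is 20nM. Values are scaled to 57 uM furafylline as maximal inhibition.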
# [3] = NFAT Signaling Pathway (AID 444; active = well fitted curve in either direction with a large enough effect, not every such curve was filed as active;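 also: carbachol stimulus at about its EC50 of 1 µM final; % is scaled to controls: 0 for no effect and ±100 for the full control effect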); conditions: Jurkat NFAT-bla M1, carbachol, beta-lactamase ratio, 5 h; at 7.69 µM (top of the series) unless noted
# Summary of the method: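 Jurkat cells with NFAT-driven β-lactamase reporter and co-expressed M1 receptor, stimulated with carbachol (final 1 uM, ~EC50), compound titration, 5 h at 37 °C. CCF4 loaded 1 h at RT; 460/530 nm ratio gave %activity and AC50.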
# [4] = biological target: Glucocorticoid receptor (Homo sapiens) (UniProt P04150); test: GR-GFP Redistribution (AID 450;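 active = compounds whose dose series gives a full or clear partial fitted curve of increased nuclear translocation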; also: potency is read from the fitted curve at half-maximal effect); conditions: U2OS GR-GFP nuclear translocation, laser cytometry, 2 h
# Sequence of Glucocorticoid receptor (Homo sapiens) (P04150 whole entry, looked up, the tested form may be a part): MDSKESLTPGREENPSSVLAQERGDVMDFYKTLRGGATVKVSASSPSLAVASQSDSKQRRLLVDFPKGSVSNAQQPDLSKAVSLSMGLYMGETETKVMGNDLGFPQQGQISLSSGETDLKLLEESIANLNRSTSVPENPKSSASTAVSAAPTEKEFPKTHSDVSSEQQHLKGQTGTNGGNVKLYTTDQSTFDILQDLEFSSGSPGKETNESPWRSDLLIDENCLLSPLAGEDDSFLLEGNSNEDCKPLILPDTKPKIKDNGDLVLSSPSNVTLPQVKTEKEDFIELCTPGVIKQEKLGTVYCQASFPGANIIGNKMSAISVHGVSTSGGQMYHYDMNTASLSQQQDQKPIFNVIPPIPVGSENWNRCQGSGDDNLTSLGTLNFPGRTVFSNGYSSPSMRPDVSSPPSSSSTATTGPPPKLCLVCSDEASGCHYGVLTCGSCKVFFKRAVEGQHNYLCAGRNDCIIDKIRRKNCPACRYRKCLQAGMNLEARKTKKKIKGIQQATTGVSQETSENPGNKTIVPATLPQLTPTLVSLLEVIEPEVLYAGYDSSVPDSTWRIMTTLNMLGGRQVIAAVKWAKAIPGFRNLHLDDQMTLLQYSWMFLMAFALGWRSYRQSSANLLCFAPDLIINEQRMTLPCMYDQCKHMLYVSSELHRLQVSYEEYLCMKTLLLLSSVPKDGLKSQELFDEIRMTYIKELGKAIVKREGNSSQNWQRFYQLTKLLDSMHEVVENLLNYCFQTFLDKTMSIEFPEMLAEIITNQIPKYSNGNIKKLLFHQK
# [5] = biological target: Glucocorticoid receptor (Homo sapiens) (UniProt P04150); test: GR-EFC Redistribution (AID 451; calls by dose curve; also: potency is read from the fitted curve at half-maximal effect); conditions: CHO-K1 GR-EFC translocation, beta-gal luminescence, 2 h
# Summary of the method: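 CHO-K1 cells expressing nuclear EA and GR-ED fragments of b-gal; compounds titrated up to 46 uM final, 2 h at 37 C. GR nuclear translocation read as complemented b-gal luminescence after 1 h RT detection.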
# [6] = biological target: Mitogen-activated protein kinase 10 (Mus musculus) (UniProt Q61831); test: JNK3 AlphaScreen Assay (AID 530; active = well fitted curve in either direction with a large enough effect, not every such curve was filed as active;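 also: kinase came from lysate of stimulated human HepG2 cells; signal reports phosphorylation of biotinylated GST-cJun 1-79 at Ser73 with 10 µM ATP; % is scaled to controls: 0 for no effect and ±100 for the full control effect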)
# Summary of the method: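 Activity was read by AlphaScreen after JNK3-containing HepG2 lysate (cytokine pre-activated) phosphorylated biotinylated GST-cJun with 10 uM ATP at room temperature. Phospho-Ser73 cJun antibody with Protein-A acceptor beads provided detection.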
# [7] = biological target: 3',5'-cyclic-AMP phosphodiesterase 4B (Homo sapiens) (UniProt Q07343); test: qHTS Assay for Inhibitors of PDE-IV (AID 607; active = well fitted activation curve with a large enough effect in the main read-out, with a control signal flat, not every such curve was filed as active; also: % of control where 0% means no effect)
# Summary of the method: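 HEK293 ACTOne cells with CNG channel (1000/well), endogenous PDE4; membrane potential dye, compounds up to 22.9 uM final. Fluorescence Ex 535/Em 590; RO 20-1724 (100 uM final) as reference.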
# [8] = biological target: Cytochrome P450 3A4 (Homo sapiens) (UniProt P08684); test: qHTS Assay for Activators of Cytochrome P450 3A4 (AID 885); also: nearly all actives have a fitted effect of over 65% in size
# Sequence of Cytochrome P450 3A4 (Homo sapiens) (P08684 whole entry, looked up): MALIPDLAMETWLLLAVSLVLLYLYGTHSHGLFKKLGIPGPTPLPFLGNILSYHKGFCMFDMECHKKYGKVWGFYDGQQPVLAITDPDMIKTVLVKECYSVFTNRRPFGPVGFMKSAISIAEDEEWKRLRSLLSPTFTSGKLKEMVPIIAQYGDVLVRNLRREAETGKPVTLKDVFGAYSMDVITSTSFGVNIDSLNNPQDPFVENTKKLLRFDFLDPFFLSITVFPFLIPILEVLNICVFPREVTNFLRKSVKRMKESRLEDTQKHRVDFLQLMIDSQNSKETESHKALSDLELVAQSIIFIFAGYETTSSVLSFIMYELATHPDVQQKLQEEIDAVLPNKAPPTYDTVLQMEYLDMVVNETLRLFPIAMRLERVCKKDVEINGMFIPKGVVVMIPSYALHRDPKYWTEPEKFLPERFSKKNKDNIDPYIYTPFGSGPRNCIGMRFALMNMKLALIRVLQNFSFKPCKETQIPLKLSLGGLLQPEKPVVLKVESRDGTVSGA
# Summary of the method: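 Human CYP3A4 dealkylates Luciferin-PPXE to luciferin, which luciferase detection converts to light. Substrate was at its KM (25uM), buffer 200mM KPO4, reaction 60 min at RT.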
# [9] = biological target: Cytochrome P450 2C19 (Homo sapiens) (UniProt P33261); test: qHTS Assay for Inhibitors and Substrates of Cytochrome P450 2C19 (AID 899); also: potency is read from the fitted curve at half-maximal effect; nearly all actives have a fitted effect of over 60% in size
# Sequence of Cytochrome P450 2C19 (Homo sapiens) (P33261 whole entry, looked up): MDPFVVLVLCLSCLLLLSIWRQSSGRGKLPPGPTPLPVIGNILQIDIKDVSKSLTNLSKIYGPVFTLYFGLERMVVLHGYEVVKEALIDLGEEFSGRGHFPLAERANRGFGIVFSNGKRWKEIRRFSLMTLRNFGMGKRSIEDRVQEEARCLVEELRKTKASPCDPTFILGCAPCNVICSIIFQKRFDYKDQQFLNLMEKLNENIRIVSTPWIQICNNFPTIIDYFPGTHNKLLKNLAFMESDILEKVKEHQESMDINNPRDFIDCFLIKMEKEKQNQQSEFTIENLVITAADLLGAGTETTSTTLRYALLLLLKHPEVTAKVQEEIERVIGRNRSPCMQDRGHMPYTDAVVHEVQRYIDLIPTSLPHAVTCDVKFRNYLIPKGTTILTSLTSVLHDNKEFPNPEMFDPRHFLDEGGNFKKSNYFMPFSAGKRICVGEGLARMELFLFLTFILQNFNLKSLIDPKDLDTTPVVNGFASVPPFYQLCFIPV
# Summary of the method: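 Signal comes from luciferase acting on luciferin released by CYP2C19-mediated hydroxylation of Luciferin-H EGE, 10uM (KM). Assay mix: 5nM enzyme, 50mM KPO4; 60 min at 37C with NADPH regeneration. Data normalized against 57uM ketoconazole.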
# [10] = biological target: Dual specificity protein kinase CLK4 (Homo sapiens) (UniProt Q9HAZ1); test: qHTS Assay for Inhibitors of CDC-like Kinase 4 (Kinase-Glo Assay) (AID 1770); also: potency is read from the fitted curve at half-maximal effect; nearly all actives have a fitted effect of over 65% in size
# Sequence of Dual specificity protein kinase CLK4 (Homo sapiens) (Q9HAZ1 whole entry, looked up): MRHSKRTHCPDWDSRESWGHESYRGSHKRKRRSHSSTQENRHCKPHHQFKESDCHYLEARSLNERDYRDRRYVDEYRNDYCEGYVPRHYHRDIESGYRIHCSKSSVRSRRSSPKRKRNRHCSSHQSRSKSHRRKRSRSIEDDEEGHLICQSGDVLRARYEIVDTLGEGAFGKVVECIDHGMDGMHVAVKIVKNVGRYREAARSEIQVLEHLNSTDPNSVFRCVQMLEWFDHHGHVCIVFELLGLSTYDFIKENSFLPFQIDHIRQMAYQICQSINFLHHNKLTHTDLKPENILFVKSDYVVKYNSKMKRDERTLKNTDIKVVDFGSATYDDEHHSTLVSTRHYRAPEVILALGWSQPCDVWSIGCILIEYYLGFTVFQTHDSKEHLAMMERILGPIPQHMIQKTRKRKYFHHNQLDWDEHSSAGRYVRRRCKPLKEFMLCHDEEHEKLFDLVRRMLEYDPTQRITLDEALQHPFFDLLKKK
# Summary of the method: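 Readout: Kinase-Glo luminescence from ATP left after a 4.5 h room-temperature reaction of 25 nM Clk4 with 100 uM RS peptide and 1 uM ATP (final). Buffer: 25 mM Tris pH 7.5, 10 mM MgCl2.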
# [11] = biological target: Dual specificity protein kinase CLK4 (Homo sapiens) (UniProt Q9HAZ1); test: qHTS Assay for Inhibitors of CDC-like Kinase 4 (ADP-Glo Assay) (AID 1771); also: potency is read from the fitted curve at half-maximal effect; nearly all actives have a fitted effect of over 70% in size
# Summary of the method: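 Compounds are pin-transferred onto substrate mix (100 uM RS peptide, 1 uM ATP), then 25 nM Clk4 is added. After 1 hr at room temperature, ADP-Glo reagent runs 45 min, detection reagent 30 min, then luminescence is read.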
# [12] = biological target: Ubiquitin carboxyl-terminal hydrolase 1 (Homo sapiens) (UniProt O94782); test: Inhibitors of USP1/UAF1: Pilot qHTS (AID 504865);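 also: rhodamine fluorescence freed from ubiquitin-rhodamine substrate followed over time; top concentration of the series differs between compounds; % is scaled to controls: 0 for no effect and ±100 for the full control effect; nearly all actives have a fitted effect of over 35% in size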
# Sequence of Ubiquitin carboxyl-terminal hydrolase 1 (Homo sapiens) (O94782 whole entry, looked up): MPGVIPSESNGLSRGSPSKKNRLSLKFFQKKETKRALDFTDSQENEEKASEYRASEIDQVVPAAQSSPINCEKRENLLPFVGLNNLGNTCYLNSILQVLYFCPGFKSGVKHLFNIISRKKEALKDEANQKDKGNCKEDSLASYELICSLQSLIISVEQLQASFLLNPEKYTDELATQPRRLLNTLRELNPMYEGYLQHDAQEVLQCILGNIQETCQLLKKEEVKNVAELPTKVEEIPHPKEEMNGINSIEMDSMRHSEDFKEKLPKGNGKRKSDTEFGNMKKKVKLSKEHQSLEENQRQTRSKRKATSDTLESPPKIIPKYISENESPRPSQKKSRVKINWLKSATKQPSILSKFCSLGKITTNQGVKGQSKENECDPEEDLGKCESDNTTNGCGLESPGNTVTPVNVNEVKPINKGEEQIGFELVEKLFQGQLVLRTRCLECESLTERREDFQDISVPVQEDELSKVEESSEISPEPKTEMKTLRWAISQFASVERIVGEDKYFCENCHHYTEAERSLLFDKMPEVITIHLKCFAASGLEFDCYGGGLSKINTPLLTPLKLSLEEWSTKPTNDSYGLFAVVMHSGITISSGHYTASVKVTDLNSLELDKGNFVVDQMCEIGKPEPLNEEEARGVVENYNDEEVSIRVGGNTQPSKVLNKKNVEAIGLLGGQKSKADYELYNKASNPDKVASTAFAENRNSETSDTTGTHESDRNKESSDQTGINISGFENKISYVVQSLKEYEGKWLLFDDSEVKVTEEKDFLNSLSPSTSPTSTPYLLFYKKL
# Summary of the method: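 1nM USP1/UAF1 + cpd, 15 min RT; start w/ Ub-Rho 150nM final; kinetic FL 480/540 nm, 6 reads q60 s. Buffer 50mM HEPES pH 7.8, 0.5mM EDTA, 1mM TCEP, 0.01% Tween-20, 0.1 mg/ml BSA.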
# [13] = biological target: Calcium and integrin-binding protein 1 (Homo sapiens) (UniProt Q99828); test: Primary qHTS for Identification of Calcium Integrin Binding Protein 1 (CIB1) Competitor (AID 1508620);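 also: GST tagged CIB1 binding a fluorescein labelled alphaIIb integrin peptide tracer; top concentration of the series differs between compounds; % is scaled to controls: 0 for no effect and ±100 for the full control effect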
# Sequence of Calcium and integrin-binding protein 1 (Homo sapiens) (Q99828 whole entry, looked up): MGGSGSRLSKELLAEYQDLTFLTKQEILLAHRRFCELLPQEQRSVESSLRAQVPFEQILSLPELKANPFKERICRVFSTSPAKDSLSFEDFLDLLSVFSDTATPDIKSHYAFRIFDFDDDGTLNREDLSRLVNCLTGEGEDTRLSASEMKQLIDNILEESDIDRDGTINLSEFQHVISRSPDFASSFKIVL
# Summary of the method: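 Fluorescence polarization competition: GST-tagged CIB1 (1 uM final) preincubated with compound 15 min at room temperature, then FITC-labelled alphaIIb peptide (100 nM final) added. After 15 min at room temperature, polarization read at Ex 480/Em 540.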
# [14] = Primary qHTS for small molecule stabilizers of the endoplasmic reticulum resident proteome: Secreted ER Calcium Modulated Protein (SERCaMP) assay (AID 1508630); also: % is scaled to controls: 0 for no effect and ±100 for the full control effect
# Summary of the method: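 The SH-SY5Y reporter protocol was run at 3 concentrations up to 38.3 uM (primary) or 11 concentrations (follow-up): 16 h compound, 100 nM thapsigargin for 4 h, then extracellular luciferase luminescence.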
# [15] = Stat Signaling Pathway (AID 446; active = well fitted curve in either direction with a large enough effect, not every such curve was filed as active); conditions: ME-180 (cervical carcinoma) SIE beta-lactamase reporter, IL-6 stimulated, 5 h; at 7.69 µM (top of the series) unless noted
# Summary of the method: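 Normalization used AC90 stimulation (300 pM IL-6) and AC90 inhibition (125 nM pan-JAK inhibitor at 40 pM IL-6). The underlying signal is SIE-driven beta-lactamase in ME-180 cells after 5 h IL-6 exposure with compound.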
# [16] = biological target: Cytochrome P450 3A4 (Homo sapiens) (UniProt P08684); test: qHTS Assay for Inhibitors and Substrates of Cytochrome P450 3A4 (AID 884); also: potency is read from the fitted curve at half-maximal effect; nearly all actives have a fitted effect of over 50% in size
# Summary of the method: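 Luminescent readout of luciferin produced by CYP3A4 (20 nM) dealkylation of Luciferin-PPXE, 25 uM (its KM). NADPH-driven reaction ran 60 min at RT after 10 min compound preincubation; data scaled to 57 uM ketoconazole as 100% inhibition.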
# [17] = Confirmation and Secondary Assay for Modulators of Hemoglobin Beta Chain Splicing at IVS2 654 locus (AID 910);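 also: HeLa cells stably carrying EGFP split by mutant beta-globin IVS2-654 intron; % of control where 0% means no effect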
# Summary of the method: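 HeLa cells stably expressing EGFP interrupted by β-globin IVS2-654 intron, seeded overnight in Opti-MEM/2% FCS, then treated 2 days at 37 °C. Restored splicing read as total peak GFP intensity per well by laser scanning cytometry (488 nm excitation, 500–520 nm emission); 500 nM antisense PNA as control.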
# [18] = Confirmation and Secondary Assay for Modulators of Hemoglobin Beta Chain Splicing at IVS2 705 locus (AID 930);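 also: HeLa cells stably expressing the EGFP-705 splicing reporter; GFP fluorescence per well restored by corrected splicing of the IVS2-705 intron in EGFP; % of control where 0% means no effect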
# Summary of the method: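 HeLa EGFP-705 reporter; 500 cells/well, o/n 37C 5% CO2; cpd 2 d; 488 ex/500-520 em laser scan; total peak GFP intensity/well. Ref: 500 nM […] antisense PNA.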
# [19] = qHTS Assay for Lipid Storage Modulators (AID 1519; calls by dose curve); conditions: Drosophila S3 cells, BODIPY lipid droplet/cell ratio, laser cytometry, cells loaded with oleic acid
# Summary of the method: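 Cells seeded at 5,000 per well were treated with compounds over a concentration series and loaded with oleic acid (400 uM, as added). Lipid droplet fluorescence (488 nm excitation, 500-530 nm channel) was read by laser-scanning cytometry and normalized to 20 uM Triacsin C.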
# [20] = biological target: N-terminal Xaa-Pro-Lys N-methyltransferase 1 (Homo sapiens) (UniProt Q9BV86); test: Confirmatory qHTS for Inhibitors of N-terminal methyltransferase 1 (NTMT1): MTaseGlo Assay (AID 1645874); also: nearly all actives have a fitted effect of over 65% in size; also: potency is read from the fitted curve at half-maximal effect;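 as to activity change, negative = inhibition: luminescence from SAH made as NTMT1 methylates SPKRIA peptide using SAM; 0% = DMSO control and -100% = no-enzyme control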
# Sequence of N-terminal Xaa-Pro-Lys N-methyltransferase 1 (Homo sapiens) (Q9BV86 whole entry, looked up): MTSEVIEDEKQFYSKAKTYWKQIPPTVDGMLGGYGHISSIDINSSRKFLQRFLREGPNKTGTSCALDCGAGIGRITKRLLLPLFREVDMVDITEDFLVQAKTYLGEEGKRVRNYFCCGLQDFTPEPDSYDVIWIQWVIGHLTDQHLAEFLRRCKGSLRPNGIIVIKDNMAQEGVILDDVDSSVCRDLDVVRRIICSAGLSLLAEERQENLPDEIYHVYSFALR
# Summary of the method: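 Inhibition was derived from luminescence after SAH-to-ATP conversion, scaled between no-enzyme and DMSO wells, then fitted by 4-parameter Hill. Conditions: 125 nM NTMT1, 100 uM SAM, 1 uM SPKRIA, 30 min RT.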
# [21] = Confirmatory qHTS for small molecule stabilizers of the endoplasmic reticulum resident proteome: Secreted ER Calcium Modulated Protein (SERCaMP) assay (AID 1508628); also: potency is read from the fitted curve at half-maximal effect; nearly all actives have a fitted effect of over 40% in size
# Summary of the method: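 Reporter secretion upon ER calcium depletion (100 nM thapsigargin, 4 h, 37C) is measured as medium luminescence with coelenterazine, after 16 h compound pretreatment of SH-SY5Y-GLuc-SERCaMP cells; primary at three concentrations up to 38.3 uM, follow-up at 11 (up to 76.6 uM).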
# [22] = NCATS anti-infectives library activity on HEK293 viability as a counter-qHTS vs the C. elegans viability qHTS (AID 1745854)
# Summary of the method: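 Counter-screen for cytotoxicity: HEK293, 24 hr, 37C, compounds up to 41.7 uM final (a dilution series, 1:5). Readout CellTiter-Glo luminescence, 10 min RT. Digitonin control, 83.3 uM final.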
smiles,measurement,setting,value
COc1cccc(-c2ccc3ncnc(NCc4cccnc4)c3c2)c1,Potency,[1],> 11.4 µM (inactive)
same,Potency,[2],0.251 µM (active)
same,"activity change, negative = inhibition",[3],9.62% (inactive)
same,Potency,[4],> 46 µM (inactive)
same,Potency,[5],> 46 µM (inactive)
same,outcome,[6],inactive
same,Potency,[7],inactive
same,Potency,[8],inactive
same,Potency,[9],0.0126 µM (active)
same,Potency,[10],2.82 µM (active)
same,Potency,[11],2.82 µM (active)
same,Potency,[12],inactive
same,Potency,[13],inactive
same,Potency,[14],inactive
COc1cccc(-c2ccc3ncnc(NCc4cccs4)c3c2)c1,Potency,[2],0.501 µM (active)
same,"activity change, negative = inhibition",[3],23.9% (inactive)
same,"activity, negative = inhibition",[15],-19.5% (inactive)
same,Potency,[4],> 46 µM (inactive)
same,Potency,[5],> 46 µM (inactive)
same,outcome,[6],inactive
same,Potency,[16],7.94 µM (active)
same,Potency,[8],inactive
same,outcome,[17],inactive
same,outcome,[18],inactive
same,"activity change, negative = inhibition",[19]; at 57.5 µM (top of the series),-9.22% (inactive)
same,max response,[19]; measured here: cell count channel max response,-18.2%
same,max response,[19]; measured here: lipid channel max response,-23.5%
same,Potency,[13],inactive
same,Potency,[14],inactive
Cc1cc(C)nc(NC(=S)N2CCN(c3ncccc3C#N)CC2)c1,Potency,[13],inactive
same,Potency,[20],22.4 µM (active)
CC(C)(C)c1ccc(-c2csc(N3CCC(C(N)=O)CC3)n2)cc1,Potency,[13],inactive
same,Potency,[20],inactive
Cc1nc(C)c(-c2ccc3ncnc(NCc4ncc[nH]4)c3c2)s1,Potency,[13],inactive
same,Potency,[20],39.8 µM (active)
Cc1cnc(NC(=O)c2cc(S(=O)(=O)N(C)C)ccc2N2CCCC2)s1,Potency,[13],inactive
same,Potency,[21],8.91 µM (active)
same,Potency,[22],inactive
CCCCCCNC(=O)Nc1nnc(-c2ccncc2)s1,Potency,[13],inactive
c1cncc(-c2ccc3ncnc(NCc4cccs4)c3c2)c1,Potency,[13],inactive
same,Potency,[20],39.8 µM (active)
